Here are results for 14 compounds from PubChem BioAssay (NCI).

The panel holds about 83,000 compounds, 20% with a hit somewhere; the sample as a whole holds those more often.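 Testing used 96-well plates and a 48-hour single-concentration exposure. Example: -40 means 40% of the starting cells died.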 Unmarked numbers belong to inactive results. Calls of active or inactive are those of the source. How the source made its calls: active means growth percent below 10; inactive means the rest.

This experiment deals with HL-60(TB) leukemia. Kind of experiment: NCI-60 one-dose screen, 48 h (100 = growth as untreated, 0 = no growth, -100 = all killed). The note with it: 10 µM unless noted.

Consider `Cc1ccnc2c(OCc3ccccc3)cccc12`, for which the growth was 111%. Consider `COc1ccc2nc3cc(Cl)ccc3c(N3CCN(c4ccnc(Nc5ccc(F)cc5)n4)CC3)c2c1`, for which the growth was 52.5%.

With `COc1cccc(-c2nn(-c3ccccc3)cc2-c2ccnc(NCCCNS(=O)(=O)c3ccc(Br)cc3)c2)c1`, the growth is 43.3%. Consider `COc1ccc(-c2nsc3c2NC(=O)CC3c2ccc3c(c2)OCO3)cc1` (centres undefined), for which the growth was -22.3% (active).

Turning to `C/C(=N\Nc1nc2ccccc2s1)c1ccncn1`, the growth was -19.9% (active). For the compound `O=C(c1ccccc1)N1N=C(c2ccc(-n3ccc(C(F)(F)F)n3)c(F)c2)CC1c1ccc[nH]1` (centres undefined), the growth is 101%. With `O=C(/C=C/c1ccccc1)Nc1ncc(Cc2ccccc2Cl)s1` the figure was -10.1% (active). As to `O=C1C=CC(=O)N1c1ccc(I)cc1Cl`, the growth was 97.9%. With `O=C(Nc1ccc(Oc2ccc(Nc3nc4ccccc4s3)cc2)cc1)Nc1ccc(Cl)c(C(F)(F)F)c1` the figure was -19.3% (active); with `C#C[C@@]1(O)[C@@H](CO)O[C@@H](n2cc(I)c3c(N)ncnc32)[C@@H]1O`, -56.6% (active); with `Cc1ccc2nc(Cl)c(Cn3nnnc3SCc3ccccc3)cc2c1`, 97.4%. For `N#Cc1c(NC(=O)c2ccco2)[n+]([O-])c2cc(Cl)c(Cl)cc2[n+]1[O-]` the value was 91.8%; for `COc1c(OCCCN2CCOCC2)ccc2c3n(c(=NC(=O)c4cnc(N)nc4)nc12)CCN3`, 11.3%; for `O=Nc1c(-c2c(O)[nH]c3ccc([N+](=O)[O-])cc23)[nH]c2ccc(O)cc12`, 3.67% (active).
